Measured values published in PubChem BioAssay (NCATS).
Inconclusive results are not listed. Calls of active or inactive are those of the source. Calls come from the whole dose curve; as a rule, active = well fitted inhibition curve with a large enough effect; inconclusive = small, poorly fitted or top-dose-only effect; inactive = flat fitted curve, though single readings scatter.

Columns and labels:
Experiment in all cases: qHTS profiling for inhibitors of Plasmodium falciparum proliferation (AID 504749); note: nearly all actives have a fitted effect of over 60% in size
Details in all cases: P. falciparum in erythrocytes, SYBR Green DNA, 72 h; series mostly up to 28.7 µM
AA1029 = tested on: AA1029
Summary of the method: (§1)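 Quantitative HTS: compounds pinned into medium, infected erythrocytes added (0.3% parasitemia, 2.5% hematocrit), 72 h culture at 37 C under 5% CO2. Saponin/Triton lysis with SYBR Green I, overnight RT, then fluorescence read.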

AS120 = tested on: AS120
Summary of the method: as §1

ATS95 = tested on: ATS95
Summary of the method: as §1

CP217 = tested on: CP217
Summary of the method: as §1

CP238 = tested on: CP238
Summary of the method: as §1

CP247 = tested on: CP247
Summary of the method: as §1

CP250 = tested on: CP250
Summary of the method: as §1

CP252 = tested on: CP252
Summary of the method: as §1

CP256 = tested on: CP256
Summary of the method: as §1

CP260 = tested on: CP260
Summary of the method: as §1

CP291 = tested on: CP291
Summary of the method: as §1

CP329 = tested on: CP329
Summary of the method: as §1

CP335 = tested on: CP335
Summary of the method: as §1

DFO2036 = tested on: DFO2036
Summary of the method: as §1

DIV17 = tested on: DIV17
Summary of the method: as §1

N140 = tested on: N140
Summary of the method: as §1

P94_40 = tested on: P94_40
Summary of the method: as §1

SC27B = tested on: SC27B
Summary of the method: as §1

TAB109 = tested on: TAB109
Summary of the method: as §1

TAB165 = tested on: TAB165
Summary of the method: as §1

Measured: Potency

Nc1nc(O)c(-c2ccccc2)o1
inactive: all assays above

CC1OC(O[C@H]2C[C@@H](O)[C@]3(CO)[C@@H]4C(CC[C@]3(O)C2)[C@@]2(O)CC[C@H](C3=CC(=O)OC3)[C@@]2(C)C[C@H]4O)C(O)C(O)C1O (stereo not given in full)
inactive: all assays above
